Assay results published in PubChem BioAssay.
Values without a mark were called inactive. No rule for the calls is given here.

biological target: Pantothenate synthetase (Mycobacterium tuberculosis (strain ATCC 25618 / H37Rv)) (UniProt P9WIL5); test: Recombinant Mtb pantothenate synthetase (PanC) inhibitors, coupled enzyme, confirmatory (AID 375); details: coupled enzyme assay; at 10 µM, active compounds read high;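 also: 0% = full reaction with vehicle and 100% = no enzyme background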
Sequence (P9WIL5 whole entry, looked up): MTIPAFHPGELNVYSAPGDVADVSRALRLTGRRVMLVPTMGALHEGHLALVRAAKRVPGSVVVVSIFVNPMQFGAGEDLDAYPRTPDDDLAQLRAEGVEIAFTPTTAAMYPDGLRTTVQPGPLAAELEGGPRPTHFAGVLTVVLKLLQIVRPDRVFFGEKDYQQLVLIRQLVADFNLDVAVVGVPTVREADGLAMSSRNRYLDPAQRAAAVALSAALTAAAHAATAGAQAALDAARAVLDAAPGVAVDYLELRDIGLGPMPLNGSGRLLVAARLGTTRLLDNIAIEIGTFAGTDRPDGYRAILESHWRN

Row | SMILES | inhibition
1 | c1ccc(CCc2nc(-c3cccnc3)no2)cc1 | 0%
2 | Cc1ccc2c(c1C)NC(C)CC2C (configuration not stated) | 0%
3 | CN(C(=O)C(Cl)Cl)c1ccc(OC(=O)c2ccco2)cc1 | 7%
4 | O=C(NCc1ccco1)c1cc2cc3ccc(Cl)cc3nc2o1 | 4%
5 | O=C(Nc1cccnc1)c1noc2c1CCCCC2 | 0%
6 | COC(=O)c1ccc(-c2ccco2)n1Cc1nc(-c2ccc(OC)c(OC)c2)oc1C | 2%
7 | COc1ccccc1NC(=O)c1nnn(CC(=O)Nc2ccccc2)c1N | 1%
